AmpC det inh = Promiscuous and Specific Inhibitors of AmpC Beta-Lactamase (assay with detergent). P00811. purified AmpC, nitrocefin hydrolysis with detergent. Potency, µM (top dose mostly 28.7 µM), inactives show at the top dose activity change, negative = inhibition. 0.09% of 71,000 active. AID 584, 2007; active means well fitted curve in the direction sought with a large enough effect; inconclusive means small, poorly fitted or top-dose-only effect; further: on the % scale 0 is the no-effect control and ±100 the full control effect
Target sequence (P00811 whole entry, looked up): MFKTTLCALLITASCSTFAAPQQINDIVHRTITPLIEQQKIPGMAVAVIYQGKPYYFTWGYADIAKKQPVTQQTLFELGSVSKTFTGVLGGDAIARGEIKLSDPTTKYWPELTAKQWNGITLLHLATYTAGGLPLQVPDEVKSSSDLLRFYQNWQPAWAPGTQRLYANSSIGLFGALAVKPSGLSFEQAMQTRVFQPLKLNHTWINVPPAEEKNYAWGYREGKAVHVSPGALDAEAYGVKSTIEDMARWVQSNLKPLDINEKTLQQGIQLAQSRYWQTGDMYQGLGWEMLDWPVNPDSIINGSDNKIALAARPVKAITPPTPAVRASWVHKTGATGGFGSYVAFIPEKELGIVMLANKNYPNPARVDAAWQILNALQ
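E. coli AmpC (5.3 nM) in 20 mM phosphate pH 7.0 with 0.01% Triton X-100, preincubated 15 min RT with compound; nitrocefin (2 uL of 800 uM stock) hydrolysis followed by 480 nm absorbance every 20 s over 4 min.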
Anthrax LT inh = qHTS Assay for Anthrax Lethal Toxin Internalization; Cells, anthrax lethal toxin internalization, FRET ratio (460/530); 0.67% of 70,000 active; Potency, µM (titrated, usually from 40 µM), for the others: at the highest dose activity change, negative = inhibition, usual class: inhibitors; further: on the % scale 0 is the no-effect control and ±100 the full control effect; nearly all actives have a fitted effect of over 50% in size
SmPrx2 inh = Schistosoma Mansoni Peroxiredoxins (Prx2) | Schistosoma mansoni peroxiredoxin 2 (Prx2) | S. mansoni Prx2 activity coupled to TGR/GSH (TGR is thioredoxin glutathione reductase), NADPH fluorescence loss, qHTS | 0.07% of 65,000 active | AID 448, 2006 | Potency, µM
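Prx2 inhibition was measured as reduced NADPH consumption when electrons flowed from NADPH through TGR and glutathione to Prx2 and H2O2. Plates were read kinetically over 8 min; enzyme reagents were held at 4 deg C during dispensing.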
AmpC inh no det = Promiscuous and Specific Inhibitors of AmpC Beta-Lactamase (assay without detergent); P00811; AmpC nitrocefin hydrolysis, absorbance 480 nm, no detergent; Potency, µM (doses to about 28.7 µM), for the others: top-dose activity change, negative = inhibition; 1.8% of 71,000 active; AID 585, 2007; further: % of control where 0% means no effect
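AmpC, 20 mM phosphate pH 7.0; 15 min cpd preinc, RT; start with nitrocefin (800 uM stock); A480 kinetic read, 20 s intervals, 4 min. No-enzyme wells = negative control.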
An asterisk follows results filed as active; ? = inconclusive; . = not tested or not shown; ! = repeats disagree; [ ] = another dose, or the depositor's remark. The list is not random: actives were taken first. Their share in the collection is about 2.4%. Unless noted, the call rests on the fitted dose curve. Potency means the concentration at half of the fitted maximal effect.

SMILES | AmpC det inh | Anthrax LT inh | SmPrx2 inh | AmpC inh no det
O=[N+]([O-])c1ccc(O[C@H]2O[C@@H](CO)[C@@H](O)[C@@H](O)[C@@H]2F)c([N+](=O)[O-])c1 | -1% | 14% | >57 | 8%
Nc1nc(C(=O)N2CCOCC2)nn1C(=O)c1ccc(Cl)cc1 | 12% | 3% | >57 | 4µM*[single pt active]
Cn1cccc1Cc1nnc(SCC(=O)N2CCOCC2)n1-c1ccc(F)cc1 | 14% | 0% | >57 | 4µM*[single pt active]
C[N+](C)(C)/N=C\c1ccc(O)c(O)c1 | -3%[5.75 µM] | ? | >57 | 6%[5.75 µM]
Cc1ccc(OCC(O)CN2CCN(CC(O)COc3ccc(C)cc3)CC2)cc1 (stereo not given) | 2% | 8% | >57 | 103%
Cc1cc(-n2c(SCC(=O)NCc3cccs3)nc3n[nH]c(C)c3c2=N)ccc1Cl | -3% | 10µM* | >57 | 42%
c1csc(Cn2c(-c3cccs3)nc3ccccc32)c1 | -3% | -1% | >57 | -6%
Cn1c(Cn2c(=O)sc3ccccc32)nnc1SCC(=O)Nc1ccccc1 | 14% | 1% | >57 | 4µM*[single pt active]
O=S(c1ccccc1)c1ccc2nnnn2n1 (stereo not given) | -1% | . | >57 | -1%
Cc1ccc(C(=O)Nc2ccc(N3CCOCC3)cc2)cc1 | -1% | -3% | . | 1%
CCOC(=O)c1c(C)[nH]c2ccc3c(c12)CN1CCc2cc(OC)ccc2[C@@H]1O3 | -3% | 2.5µM* | >57 | 22%
COc1cc2c(cc1O)CCN[C@H]2C | 0% | ? | >57 | -4%
Cc1noc(NS(=O)(=O)c2cccc3c(N(C)C)cccc23)c1C | 0% | ? | >57 | 0%
CC(C)(O)C(=O)O | 4% | -2% | . | -3%
N#Cc1c(N)oc(-c2ccc3c(c2)OCO3)c1-c1ccc2c(c1)OCO2 | -2% | 5% | >57 | 10µM*
O=C(c1ccc(Cl)cc1)c1ccccc1C(=O)N1CCOCC1 | 17% | -7% | >57 | 16%
CCOC(=O)CCc1c(C)n(CC)c2ncnn2c1=O | 12% | -3% | >57 | 4µM*[single pt active]
Cc1ccc(/C(C#N)=C/c2cccc([N+](=O)[O-])c2)cc1 | -4%[5.75 µM] | ? | >57 | -4%[5.75 µM]
CCOc1ccc(N(CC(=O)N2CCc3ccccc32)S(=O)(=O)c2c(C)noc2C)cc1 | 17% | ? | >57 | 3.2µM*[single pt active]
COc1cc(C(=O)N(CCc2ccccc2)C2CC3CCC(C2)N3C)cc(OC)c1OC (stereo not given) | -4% | -13% | >57 | -10%
CS(=O)(=O)N1CCc2cc(-c3csc(NC(=O)Cc4cccs4)n3)ccc21 | 1% | 13µM* | >57 | ?
C=C(C)COc1ccc(-c2n[nH]c(C)c2Oc2ccccc2OC)c(O)c1 | 6% | 10µM* | >57 | -16%
Cc1noc(C)c1-c1ccc2ncnc(NCc3cccs3)c2c1 | 2% | 11% | >57 | 8%
CCOC(=O)C1CCCN(C(=O)c2ccc(CS(=O)(=O)c3ccc(C)cc3)o2)C1 (stereo not given) | 11% | -8% | >57 | 2.5µM*[single pt active]
CCN(CC)CCNC(=O)Cn1nc(Cc2cccnc2)c2ccccc2c1=O | 12% | ? | >57 | 4µM*[single pt active]
SMILES | AmpC det inh | Anthrax LT inh | SmPrx2 inh | AmpC inh no det
Cc1cc(NC(=O)C2CCCN(S(=O)(=O)c3c(C)noc3C)C2)no1 (stereo not given) | 13% | -5% | >57 | 4µM*[single pt active]
C=C(Br)CN(C)CC(=C)Br | -2%[5.75 µM] | -1%[8 µM] | >57 | -1%[5.75 µM]
COc1ccc(OCCC(=O)NC2=NCCS2)cc1 | -5% | 14% | >57 | -2%
Cc1ccccc1Cn1nc(C)c(NC(=O)c2noc3c2CCc2ccccc2-3)c1C | 13% | ? | ? | 64%
Brc1ccccc1-c1nnc(CSc2nncn2-c2ccccc2)o1 | -4% | -1% | >57 | 11%
CN(C)CCn1c(CO)nc2c1c(=O)n(C)c(=O)n2C | -2%[5.75 µM] | 2%[8 µM] | >11 | 5%[5.75 µM]
COc1ccc(-n2c(Cc3cc(=O)[nH]c(=O)[nH]3)nnc2SCC(=O)NC2CCCC2)cc1 | 13% | 4% | >57 | 4µM*[single pt active]
O=C(Nc1nc(-c2ccc3c(c2)OCO3)cs1)C1COc2ccccc2O1 (stereo not given) | 12% | ? | >57 | 10µM*
O=c1cnc2cnc(Nc3ccccc3)nc2n1C[C@H]1CCCO1 | 1% | ? | >57 | 23%

Source: PubChem BioAssay (National Center for Advancing Translational Sciences (NCATS))
